Source: PubChem
TEAD-YAP block = TEAD-YAP interaction inhibition, primary screen, TEAD-YAP interaction inhibitor project, luminescence, HEK-TIYL cells | TEAD-Gal4/YAP UAS-luciferase luminescence | inhibition, % at 9.12 µM | 640,000 tested, 1.4% active; in the data active = inhibition above about 32%;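 also: 0% = median of test compound wells and 100% = reference inhibitor wells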
FBW7 activator = FBW7 E3 ligase activators, primary screen, biochemical, AlphaScreen, human | AlphaScreen FBW7–phospho-cyclin E peptide binding, activator screen | normalized activity (activation), % at 26.1 µM | 650,000 tested, 0.13% active; in the data active = normalized activity above about 1.9%;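 also: purified mutant Fbw7 with reduced substrate affinity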
MITF inh = MITF inhibitors, primary screen, biochemical, AlphaScreen, human; 650,000 tested, 0.91% active; inhibition, % at 2.6 µM; AlphaScreen MITF homodimerization, bead proximity signal; in the data active = inhibition above about 50%;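 also: 0% = vehicle wells with protein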
Target sequence (O75030 whole entry, looked up): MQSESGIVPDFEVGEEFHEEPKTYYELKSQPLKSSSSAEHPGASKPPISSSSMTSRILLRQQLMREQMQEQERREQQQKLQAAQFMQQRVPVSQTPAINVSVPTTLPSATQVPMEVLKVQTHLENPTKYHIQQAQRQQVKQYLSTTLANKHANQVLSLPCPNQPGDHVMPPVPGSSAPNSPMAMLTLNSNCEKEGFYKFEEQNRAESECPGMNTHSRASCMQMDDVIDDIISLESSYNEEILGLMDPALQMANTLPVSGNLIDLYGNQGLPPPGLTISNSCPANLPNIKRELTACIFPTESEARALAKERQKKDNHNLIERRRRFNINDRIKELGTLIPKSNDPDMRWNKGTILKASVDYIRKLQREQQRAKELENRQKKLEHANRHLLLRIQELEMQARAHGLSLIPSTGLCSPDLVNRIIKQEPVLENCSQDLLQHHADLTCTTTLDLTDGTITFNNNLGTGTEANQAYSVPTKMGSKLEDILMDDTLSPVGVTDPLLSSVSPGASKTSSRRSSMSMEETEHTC
GPR151 activ = activators of human GPR151, primary screen, cell-based, PathHunter beta-arrestin, luminescence | G-protein coupled receptor 151 (Homo sapiens), Q8TDV0 | PathHunter beta-arrestin GPR151 cells | activation, % at 11.2 µM | 650,000 tested, 1% active | AID 1508602, 2020; in the data active = activation above about 4.9%;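 also: 0% = median of compound wells and 100% = cells with positive control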
GPR151 confirm = GPR151 activators, triplicate retest, confirmation, cell-based, PathHunter beta-arrestin, luminescence; activation, % at 11.2 µM; AID 1508609, 2020; shares compounds with GPR151 activ; GPR151 PathHunter beta-arrestin cells, 90 min; % of EA-reagent control over plate median; 6,700 tested, under 10 active;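 active = mean percent activation across replicates above the confirmation screen cutoff of 4.91%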
GPR119 ag = GPR119 activators in beta-arrestin cells, counter-screen for GPR151 activator project, cell-based, PathHunter beta-arrestin, luminescence, triplicate; 90 min; 0 = compound-well median, 100 = enzyme-acceptor control; shares compounds with GPR151 activ; activation, % at 11.2 µM; 6,700 tested, 0.3% active; AID 1508611, 2020;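 active = mean percent activation in the counterscreen above 29.09%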;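 also: counterscreen on off-target GPR119 to flag nonselective hits from the GPR151 activator screen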
Active calls of the source: *; x = no result given; ! = a repeat was not active. In the library only some 3.5% were active in any assay of this set; here they are far more common.

SMILES	TEAD-YAP block	FBW7 activator	MITF inh	GPR151 activ	GPR151 confirm	GPR119 ag
Cc1c(CCO)sc[n+]1CC(=O)OC1CC(C)CCC1C(C)C (stereo unspecified)	1.2	-0.1	-1.7	5.4*	0.9	15.0
c1ccc(CN2CCC(Nc3ncnc4nc(-c5ccc(N6CCOCC6)nc5)[nH]c34)CC2)cc1	-19.0	-0.1	-5.2	0.7	x	x
Cc1ccc(NC(=O)c2cccc(S(=O)(=O)Nc3cccc(C(=O)O)c3)c2)cc1	8.0	0.0	-10.8	6.4*	-0.9	-0.9
Cc1ccc(P(=Nc2ccc([N+](=O)[O-])cc2)(N2CCCC2)N2CCCC2)o1	-1.2	0.2	12.0	0.7	x	x
CCCN(CCC)CCCNC(=O)C1c2ccccc2C(=O)N2CCc3ccccc3C12 (stereo unspecified)	0.5	0.0	8.5	-0.6	x	x
O=C(NCCNC(=O)c1ccccc1Br)c1ccccc1Br	-3.8	-0.1	-18.4	-0.7	x	x
CCn1c(O)c(C=NC2CCCC2)c(=O)[nH]c1=S	3.0	-0.2	-11.6	5.2*	-0.2	-0.2
COc1ccc(C(=O)NCC2CCC3(CCN(C(=O)c4ccncc4)CC3)O2)cc1OC (stereo unspecified)	-1.6	-0.1	-6.8	1.5	x	x
CN1CCN(S(=O)(=O)c2ccc(C3CCCCC3)cc2)CC1	1.5	0.0	4.0	5.3*	0.6	-1.8
Cc1ccc(S(=O)(=O)NCC(C)(C)N2CCOCC2)cc1C	-6.6	0.0	-9.3	-1.9	x	x
Cc1cccc(NC(=O)N(Cc2nnc3n2CCCCC3)c2ccc3c(c2)OCO3)c1	3.4	0.1	14.8	-1.1	x	x
Cc1ccn(C2CC(=O)N(c3ccc(Cl)cc3)C2=O)n1 (stereo unspecified)	-1.4	0.0	1.7	3.6	x	x
COc1ccc(C(=O)N2CCN(Cc3ccc(OC)c(Br)c3)CC2)cc1	4.2	0.6	43.0	-1.6	x	x
O=C(Nc1ccc2c(c1)OCCO2)c1cc(=O)c(OCc2ccccc2)c[nH]1	4.2	-0.1	-0.8	8.1*	-0.2	-1.1
CCC(=O)NC(c1ccc(C(C)C)cc1)c1cc([N+](=O)[O-])c2cccnc2c1O (stereo unspecified)	-0.5	-0.7	9.8	1.8	x	x
CCc1ccccc1NC(=S)Nc1nc2ccc(F)cc2s1	45.6*	0.0	-3.5	5.5*	-0.3	-8.0
O=C(NCc1ccccc1)C1C2C=CC3(CN(Cc4ccccc4)C(=O)C13)O2 (stereo unspecified)	6.3	-0.3	-1.4	-1.4	x	x
CCOc1cc(/C=C2/C(=N)N3N=C(CC)SC3=NC2=O)cc(Cl)c1OCCOc1cc(C)ccc1C	-9.0	0.1	6.7	8.4*	0.2	-5.3
COC(=O)c1ccc(OCC2c3cc(OC)c(OC)cc3CCN2C(=O)/C=C/c2ccc3c(c2)OCO3)cc1 (stereo unspecified)	-9.5	0.2	12.0	-2.5	x	x
CCC(=O)Nc1ccc(S(=O)(=O)Nc2nnc(CC)s2)cc1	7.8	0.2	8.3	0.3	x	x
CN(C)CC(C)(C)CNCC(=O)Nc1cc(C(F)(F)F)cc(C(F)(F)F)c1	5.2	-0.3	40.0	6.0*	-0.5	0.5
FC(F)(F)c1ccc(Cn2cnc3c(Nc4ccc(N5CCOCC5)cc4)nc(-c4ccccc4)nc32)cc1	0.3	0.1	14.5	5.2*	-0.7	-11.8
CCc1ccc(-n2c(SCc3cc(=O)n4c(C)cccc4n3)nc3[nH]ncc3c2=O)cc1	-6.7	0.0	0.7	5.8*	0.6	10.9
O=C(O)Cn1c2ccccc2c2ccccc21	-2.1	-0.1	-9.2	0.2	x	x
CCOC(=O)Nc1ccc(S(=O)(=O)NCC2CCCO2)cc1 (stereo unspecified)	-10.4	0.0	1.8	-0.3	x	x
SMILES	TEAD-YAP block	FBW7 activator	MITF inh	GPR151 activ	GPR151 confirm	GPR119 ag
Cc1cccc2cc(CN(Cc3ccco3)Cc3nnnn3C(C)(C)C)c(=O)[nH]c12	1.8	0.3	2.8	6.2*	-0.4	1.6
COCCNC(=O)c1sc2ncnc(N3CCc4ccccc4C3)c2c1C	-2.7	-0.2	0.3	5.3*	-0.6	-0.1
COc1cccc2cc(-c3csc(NC(C)=O)n3)c(=O)oc12	-9.1	0.0	-0.7	1.5	x	x
C=CCOc1ccc(/C(O)=C2/C(=O)C(=O)N(CCN(CC)CC)C2c2ccc(C)cc2)c(C)c1 (stereo unspecified)	4.6	0.1	-6.9	7.1*	-0.2	-3.3
Cc1cc(C)nc(SCC(=O)OC2CC(C)CCC2C(C)C)n1 (stereo unspecified)	13.2	-0.1	1.7	2.2	x	x
CCOC(=O)N1CCN(c2nc(-c3ccccc3OC)cc(C(F)(F)F)n2)CC1	7.2	0.1	0.1	-0.9	x	x
CC(C)C(=O)Nc1nnc(SCc2ccc(Cl)cc2)s1	2.8	0.1	2.7	5.1*	0.1	8.9
CCCc1ccc(-c2csc(N)n2)cc1	-17.5	-0.2	-5.1	-0.9	x	x
CCCc1ccc(S(=O)(=O)Nc2ccc3c(c2)CC(=O)N3C)cc1	8.5	0.0	2.3	4.9*	0.0	-16.9
O=C(COc1ccccc1)Oc1ccc2nc(N3CCCC3)sc2c1	-40.9	-0.1	7.2	9.1*	-4.0	-26.9
NC(=O)C1CCN(C(=O)c2ccc3nc(N4CCCCC4)sc3c2)CC1	-47.6	-0.1	4.0	12.2*	1.6	8.0
COCCn1c(C)cc(C(=O)COC(=O)c2cccnc2SC)c1C	10.4	-0.1	7.3	-6.4	x	x
Cc1ccc(-n2cnc3cc(C(=O)NCc4ccc(F)cc4)ccc32)cc1Cl	-2.1	-0.2	0.1	5.9*	0.1	-11.6
CCOc1cc(C2C(C(=O)OC)=CN(C(C)C)C=C2C(=O)OC)cc(Br)c1O	6.3	0.2	7.5	7.2*	1.0	-1.5
Cc1ccc(S(=O)(=O)n2cc(-c3ccnc(N)c3)c3cc(Br)cnc32)cc1	x	x	x	7.6*	-0.3	-2.0
CC(=O)c1ccc(N2CCN(Cc3ccc(C)s3)CC2)cc1	-1.0	0.1	35.7	0.6	x	x
Cc1cccn2c(CNC3CCOC(C)(C)C3)c(C(=O)N3CCOCC3)nc12 (stereo unspecified)	-7.5	0.1	-0.3	4.9*	0.2	-3.9
C#CCOc1ccc([N+](=O)[O-])cc1C=O	20.9	0.4	-3.6	1.1	x	x
COc1cccc(CNCc2ccc([N+](=O)[O-])cc2)c1OC	3.5	-0.1	35.7	-0.8	x	x
CC(C)(C)C(=O)Nc1ccccc1N1CCN(C(=O)c2ccccc2)CC1	8.9	0.1	-4.1	-0.7	x	x
O=C(c1cc2cc(Cl)ccc2oc1=O)N1CCCCC1	-6.7	-0.1	1.4	-0.6	x	x
Cc1ccc(C(=O)NC(=S)NNc2nc3ccccc3[nH]2)cc1	-5.1	0.1	14.7	5.3*	1.6	7.7
O=c1c(Cl)c(NCCO)cnn1C12CC3CC(CC(C3)C1)C2	10.9	0.0	6.5	0.4	x	x
Cc1csc(Nc2ccccc2)[n+]1CC(O)c1ccc([N+](=O)[O-])cc1 (stereo unspecified)	-3.1	0.1	6.3	6.3*	-0.9	-9.7
NC(=O)C1CCCc2c1[nH]c1c(C(=O)O)cccc21 (stereo unspecified)	0.7	0.0	-7.6	6.1*	-0.5	-1.4
